# NS1 inh: inhibitors of influenza NS1 protein function; Potency, µM (doses to about 46.1 µM), inactives show at the top dose activity, positive = more growth; 270,000 compounds, 0.4% hits; AID 2326; note: actives are rising curves; nearly all actives have a fitted effect of over 50% in size
#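 A cell-based growth assay was used: compounds that relieve NS1-induced slow growth of budding yeast raise OD600. Assay medium was yeast nitrogen base with ammonium sulphate and -URA supplement, pH 6.0, with 2% galactose.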
# Pf growth 96h: P. falciparum growth inhibition at 96 hour, primary screen for plastid delayed-death inhibitors. Potency, µM (highest dose often 28.7 µM), inactives show at the top dose activity change, negative = inhibition, hits mostly inhibitors. P. falciparum luciferase reporter growth, 96 h. 320,000 compounds, 6.9% hits. AID 504834; active = well fitted inhibition curve with a large enough effect; inconclusive = small, poorly fitted or top-dose-only effect, or another doubt; inactive = no such curve, though single readings can be large or run the other way; note: % is set by controls: 0 for no effect and ±100 for the full control effect
#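 Erythrocytes infected with luciferase-expressing P. falciparum were dispensed at 2% hematocrit and 0.05% parasitemia (final), then incubated with compounds 96 hours at 37 C in 5% CO2. Luminescence after detection reagent addition reported growth.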
# Pf growth 48h: inhibits P. falciparum growth in the first generation, 48 h; P. falciparum luciferase growth in erythrocytes, 48 h; Potency, µM (doses to about 28.7 µM), without a hit: top-dose activity change, negative = inhibition, hits mostly inhibitors; 310,000 compounds, 5.9% hits; active = well fitted inhibition curve with a large enough effect; inconclusive = small, poorly fitted or top-dose-only effect, or another doubt; inactive = no such curve, though single readings can be large or run the other way; note: % is set by controls: 0 for no effect and ±100 for the full control effect
#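 Luciferase-expressing parasites in RBCs, 2% Hct / 0.1% parasitemia final; RPMI 1640 + 0.5% Albumax; 37 C, 5% CO2, one generation; luminescence read-out, lower signal = inhibition.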
# SARS PLP yeast: blocks SARS-CoV papain-like protease in a yeast assay; Potency, µM (top dose mostly 32.9 µM), for inactives: at the top dose activity, positive = growth rescue, most hits filed as activators; AID 485353; S. cerevisiae expressing SARS-CoV PLpro, growth rescue; 330,000 compounds, 0.19% hits; note: 0% is about no effect; nearly all actives have a fitted effect of over 55% in size
# An asterisk follows results filed as active; i = inactive; ? = inconclusive; . = not tested or not shown; [ ] = dose if it differs, or a comment. In the library only some 10% were active in any assay of this set; here they are far more common. Unless noted, calls come from the whole dose curve. Potency is the fitted concentration of half-maximal effect.
SMILES,NS1 inh,Pf growth 96h,Pf growth 48h,SARS PLP yeast
O=C(Cn1nnc(-c2ccccc2NC(=O)C2CC2)n1)NC1CCCCC1,-11%,.,-16%,5%
CCOc1ccc(S(=O)(=O)NCC(c2ccc3c(c2)OCO3)N2CCN(C)CC2)cc1 (stereo not drawn),.,1%,-29%,13%
Cc1ccc(-c2cc(C(F)F)nc(NCc3cccnc3)n2)cc1,-97%,17%,13µM*,-39%
CC1=CC(=C2C=CC(=O)C=C2)C=C(C)N1C,-4%,1.9µM*,7.4µM*,0%
CCN1CCN(C(=O)C(NS(=O)(=O)c2ccc3nc(C)sc3c2)C(C)C)CC1 (stereo not drawn),3%,9.3µM*,.,-2%
O=C1C(Cl)=C(N2CCC(C(=O)O)CC2)C(=O)c2ccccc21,6%,12µM*,12µM*,-3%
CCn1c(SCC(=O)N2CCOCC2)nc2c(c1=O)SC(C)C2 (stereo not drawn),0%,2.1µM*,-20%,-11%
COc1ccccc1CCNC(=O)C1CCC(=O)N(C2CCCCCC2)C1 (stereo not drawn),-19%,?,-14%,-3%
Cn1c(Cn2c(=O)sc3ccccc32)nnc1SCc1ccccc1F,-8%,12µM*,.,5%
C/C(=N\Nc1cccc(Cl)c1)c1ccc(-n2ccnc2)cc1,4%,12µM*,?,-22%
COc1cccc(NC(=O)c2cc([N+](=O)[O-])ccc2NCc2cccnc2)c1,6%,?,10µM*,-10%
COc1ccc(CC(=O)N2CCc3cc(OC)c(OC)cc3C2C)c(OC)c1 (stereo not drawn),-2%,?,?,-1%
CC1CCCCC1NC(=O)c1c(O)nc2ccccn2c1=O (stereo not drawn),.,5.2µM*,5.2µM*,-1%
CCOCCCNC(=S)N1CCCN(c2nc3cc(C)ccc3cc2C#N)CC1,.,0%,-13%,11%
O=C(N1CCCCC1)C12CC3CC(C1)CC(C(=O)N1CCCCC1)(C3)C2,4%,.,-18%,-3%
CC(C)(C)N=C1NN=C(c2ccc(S(=O)(=O)N3CCCCC3)cc2)CS1,.,?,3.7µM*,5%
O=C(NCc1ccco1)c1ccc(-c2cccc(Cl)c2)o1,-2%,-2%,51%,-1%
CCCc1cc(Nc2c(C)n(C)n(-c3ccccc3)c2=O)n2c(nc3ccccc32)c1C#N,?,-2%,1.7µM*,17%
COC1=C(Nc2ccccc2OC)C(=O)c2ccccc2C1=O,-2%,2.3µM*,2.3µM*,-3%
COc1cccc(CNS(=O)(=O)c2c(C)nc3sccn3c2=O)c1,12%,0.52µM*,4%,-1%
COc1ccc(C(=O)Nc2ccc(N3CCCCCC3)cc2)cc1S(=O)(=O)N1CCOCC1,.,?,12µM*,-1%
Cc1c(NC(=O)C(C)OC(=O)c2ccc([N+](=O)[O-])s2)c(=O)n(-c2ccccc2)n1C (stereo not drawn),.,13µM*,?,0%
Cc1ccc(NC(=O)C2CCN(S(=O)(=O)c3ccc4c(c3)NC(=O)CO4)CC2)cc1,2%,13µM*,?,3%
O=C(c1ccc2ccccc2c1)C1CCCN(C(=O)c2noc3c2CCCC3)C1 (stereo not drawn),-5%,?,18%,-1%
CCOc1ccc(-c2nc(N)ncc2-c2ccc(OC)cc2)c(O)c1,5%,?,?,-21%
SMILES,NS1 inh,Pf growth 96h,Pf growth 48h,SARS PLP yeast
Cc1ccc(N(CC(=O)N/N=C/c2ccc(OC3CSC3)cc2)S(=O)(=O)c2ccccc2)c(C)c1,?,12µM*,?,5%
C=CCN1C(=O)C(C)(C)N(C(=O)c2cccc([N+](=O)[O-])c2)c2ccccc21,-19%,0%,-5%,-2%
Cn1c(=N)n(CC(=O)c2ccc(Br)s2)c2ccccc21,4%,-65%,.,4%
COC(=O)c1c(-c2ccc(SC)cc2)sc2ccccc12,.,5.9µM*,?,-2%
O=C(O)[C@H](Cc1ccccc1)NC(=O)N1CCN(c2ccccc2)CC1,6%,19%,3%,4%
CC(C)N(C)S(=O)(=O)c1ccc(Cl)c(C(=O)O)c1,.,12%,0%,1%
COc1cc2[nH]c(C(=O)Nc3ccc(F)cc3)cc2c(OC)c1OC,-2%,?,?,-5%
O=C(NCc1cccnc1)C1CCCN(S(=O)(=O)c2cccc3nsnc23)C1 (stereo not drawn),-2%,10µM*,-6%,22%
CCOC(=O)C1=C(C)Nc2nc(C)nn2C1c1cc(OC)ccc1OC (stereo not drawn),-6%,8.3µM*,17%,-3%
O=C(NCC1CCCCC1)c1cccc([N+](=O)[O-])c1,-18%,?,5.2µM*,-3%
COc1ccc(CCn2c(C(C)C)nc3c(c(=O)c4ccccc4n3C)c2=O)cc1,5%,1.9µM*,12µM*,5%
Cc1c(C)c2c(c(C)c1O)CCC(C)(COc1ccc(CC3SC(=O)NC3=O)cc1)O2 (stereo not drawn),.,6µM*,?,.
Cc1cccc(NC(=O)NCc2cccnc2)c1C,3%,5%,23%,2%
O=C(CN(Cc1ccco1)S(=O)(=O)c1ccccc1)N/N=C/c1cccc(O)c1,-21%,-23%,-29%,2%
CSc1cccc(NC(=O)C2C3C=CC4(O3)C2C(=O)N(CCCN2CCOCC2)C4C(=O)NC2CCCCC2)c1 (stereo not drawn),7%,16%,-17%,-6%
Cc1cccc(-n2ncc3c(=O)[nH]c(SCC(=O)N4CC(=O)Nc5ccccc54)nc32)c1,.,9%,?,-6%
COc1ccc(NC(=O)[C@@H]2[C@@H]3C(=O)N(C4CCCCC4)C(=O)[C@@H]3C3c4ccccc4C=CN32)cc1 (stereo partly drawn),?,15µM*,7.4µM*,-4%
C/C(=N\NC(=O)c1ccccc1O)c1ccc(Br)s1,-9%,38%,13µM*,-1%
Cn1c(=O)c2c(nc(CN3CCc4ccccc4C3)n2Cc2ccccc2)n(C)c1=O,-50%,12µM*,13µM*,-1%
CCC(C)c1ccc(NC(=O)COc2c(F)c(F)c(C(F)(F)F)c(F)c2F)cc1 (stereo not drawn),-46%,2.1µM*,8%,-41%
Cc1ccc(C(=O)COC(=O)c2ccncc2)cc1[N+](=O)[O-],16%,9.3µM*,24%,-3%
COc1cc(C(=O)OCCN2CCOCC2)ccc1O,7%,78%,-3%,8%
CCOc1ccc(S(=O)(=O)N(C)C)cc1-c1nc2c(C(C)(C)C)nn(C)c2c(=O)[nH]1,6%,?,-5%,-12%
Cc1ccc(Cn2c(SCC(C)C)nc3c2c(=O)n(C)c(=O)n3C)cc1,-47%,.,3.7µM*,4%
CC(=O)Oc1cc(C(F)(F)F)ccc1C(=O)O,.,6%[12.8 µM],9%[12.8 µM],.
CN(CC(=O)NC1CC1)S(=O)(=O)c1cc(Cl)ccc1Cl,-1%,5.2µM*,4.1µM*,0%
O=Cc1cccn1-c1ccccc1,2%,-10%,38%,3%
CC(NC(=O)Cc1cccs1)C(c1cccs1)N1CCOCC1 (stereo not drawn),4%,.,13µM*,-16%
O=C(O)CNc1ccc(C(=O)O)cc1,0%,.,.,.
COc1ccc(Oc2ccc(/C=C/C(=O)c3ccc(O)cc3)cc2[N+](=O)[O-])cc1,11%,12µM*,12µM*,-13%
